Results reported in PubChem BioAssay (NCATS).
Values joined by “and” are separate entries in the source; they are usually repeats but may differ in a detail not shown here. Equal entries are not always repeated. Records with an inconclusive call do not appear. Active and inactive are the calls of the source. Unless noted, calls come from the whole dose curve; as a rule, active = well fitted curve in the direction sought with a large enough effect; inconclusive = small, poorly fitted or top-dose-only effect, or another doubt; inactive = no such curve, though single readings can be large; an effect the other way counts as inactive or inconclusive.

How the values were obtained:
[1] = target: Glucocorticoid receptor (Homo sapiens) (UniProt P04150); test: GR-EFC Redistribution (AID 451; calls by dose curve; note: potency is the fitted concentration of half-maximal effect); conditions: CHO-K1 GR-EFC translocation, beta-gal luminescence, 2 h
Glucocorticoid receptor (Homo sapiens), sequence (P04150 whole entry, looked up, the tested form may be a part): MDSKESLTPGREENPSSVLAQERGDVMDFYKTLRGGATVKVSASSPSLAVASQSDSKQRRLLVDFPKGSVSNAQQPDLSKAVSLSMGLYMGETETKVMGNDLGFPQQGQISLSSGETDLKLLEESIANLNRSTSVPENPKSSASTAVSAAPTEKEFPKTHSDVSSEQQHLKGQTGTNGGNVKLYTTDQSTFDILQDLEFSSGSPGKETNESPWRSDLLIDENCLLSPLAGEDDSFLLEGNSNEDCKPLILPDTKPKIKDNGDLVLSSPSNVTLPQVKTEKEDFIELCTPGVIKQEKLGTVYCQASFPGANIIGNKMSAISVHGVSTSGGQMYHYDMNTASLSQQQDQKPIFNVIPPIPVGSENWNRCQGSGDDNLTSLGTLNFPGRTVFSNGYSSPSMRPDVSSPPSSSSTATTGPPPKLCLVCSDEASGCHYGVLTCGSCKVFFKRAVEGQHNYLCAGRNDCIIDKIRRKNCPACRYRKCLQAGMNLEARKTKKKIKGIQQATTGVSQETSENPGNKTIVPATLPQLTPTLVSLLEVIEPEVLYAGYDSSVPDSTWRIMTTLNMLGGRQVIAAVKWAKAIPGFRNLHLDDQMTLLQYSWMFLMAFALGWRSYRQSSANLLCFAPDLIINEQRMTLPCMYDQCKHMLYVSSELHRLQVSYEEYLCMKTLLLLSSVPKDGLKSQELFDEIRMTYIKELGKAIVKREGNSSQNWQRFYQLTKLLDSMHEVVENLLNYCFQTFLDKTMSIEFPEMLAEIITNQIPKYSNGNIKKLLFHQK
Outline: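 CHO-K1 cells stably expressing nuclear-localized β-gal enzyme acceptor and GR fused C-terminally to the enzyme donor fragment; ligand-driven nuclear translocation restores β-gal by complementation. Compounds titrated up to 46 uM final, 2 h at 37 °C; luminescence read.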

[2] = target: Mitogen-activated protein kinase 10 (Mus musculus) (UniProt Q61831); test: JNK3 AlphaScreen Assay (AID 530; active = well fitted curve in either direction with a large enough effect, not every such curve was filed as active;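 note: kinase came from lysate of stimulated human HepG2 cells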; note: potency is the fitted concentration of half-maximal effect); conditions: JNK3 lysate, c-Jun phosphorylation; series mostly up to 57.1 µM
Outline: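 JNK3 came from HepG2 lysates pre-activated with IL-1beta and TNF-alpha and phosphorylated biotinylated GST-cJun (1-79) at 10 uM ATP, pH 7.6, room temperature. Compounds were titrated. AlphaScreen signal used anti-phospho-cJun (Ser73) antibody.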

[3] = target: 3',5'-cyclic-AMP phosphodiesterase 4B (Homo sapiens) (UniProt Q07343); test: qHTS Assay for Inhibitors of PDE-IV (AID 607; active = well fitted activation curve with a large enough effect in the main read-out, with a control signal flat, not every such curve was filed as active; note: % of control where 0% means no effect); conditions: HEK293 ACTOne CNG channel cells, membrane potential fluorescence; series mostly up to 22.9 µM
3',5'-cyclic-AMP phosphodiesterase 4B (Homo sapiens), sequence (Q07343 whole entry, looked up): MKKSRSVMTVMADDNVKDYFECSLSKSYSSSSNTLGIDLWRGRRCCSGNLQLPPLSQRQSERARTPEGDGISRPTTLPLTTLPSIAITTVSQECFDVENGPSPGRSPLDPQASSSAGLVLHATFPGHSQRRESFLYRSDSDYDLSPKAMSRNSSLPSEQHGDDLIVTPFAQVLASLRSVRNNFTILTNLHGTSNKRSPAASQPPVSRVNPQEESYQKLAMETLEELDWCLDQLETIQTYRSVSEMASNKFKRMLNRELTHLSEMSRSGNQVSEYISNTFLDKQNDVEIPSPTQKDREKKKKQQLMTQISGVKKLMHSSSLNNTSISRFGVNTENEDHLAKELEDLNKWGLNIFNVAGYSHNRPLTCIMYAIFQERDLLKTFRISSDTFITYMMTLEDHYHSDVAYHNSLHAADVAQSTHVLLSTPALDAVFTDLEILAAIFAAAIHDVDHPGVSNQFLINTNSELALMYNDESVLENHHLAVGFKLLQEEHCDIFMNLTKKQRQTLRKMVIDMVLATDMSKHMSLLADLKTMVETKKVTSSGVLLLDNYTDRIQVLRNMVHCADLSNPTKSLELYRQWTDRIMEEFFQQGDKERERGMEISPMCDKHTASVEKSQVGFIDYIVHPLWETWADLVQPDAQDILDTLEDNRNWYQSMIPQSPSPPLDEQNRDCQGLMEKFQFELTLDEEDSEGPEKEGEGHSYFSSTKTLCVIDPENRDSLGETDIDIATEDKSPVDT
Outline: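 Cell-based read-out of cAMP via a modified cyclic nucleotide-gated channel and membrane potential dye (535/590 nm) in HEK293 cells expressing PDE4 endogenously. Compounds tested up to 22.9 uM final; 100 uM RO 20-1724 reference.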

[4] = Cell Viability - HUV-EC-C (AID 542); conditions: HUV-EC-C endothelial cell viability, qHTS; series mostly up to 92.2 µM;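 note: cells exposed to compound for 40 hours; % is set by controls: 0 for no effect and ±100 for the full control effect; nearly all actives have a fitted effect of over 35% in size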
Outline: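 Decrease in cellular ATP, quantified by luciferase luminescence, reflects toxicity in normal human vascular endothelial HUV-EC-C cells given compound for 40 hr in complete culture medium. Values are AC50s from concentration-response curves.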

[5] = Cell Viability - H-4-II-E (AID 543); conditions: H-4-II-E rat hepatoma viability; series mostly up to 92.2 µM;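 note: cells exposed to compound for 40 hours; nearly all actives have a fitted effect of over 35% in size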; note: potency is the fitted concentration of half-maximal effect
Outline: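 Here, cytotoxicity is measured in the rat hepatoma line H-4-II-E as loss of intracellular ATP after 40 hr compound treatment, detected by luciferase luminescence.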

[6] = Cell Viability - SH-SY5Y (AID 544); conditions: SH-SY5Y neuroblastoma cell viability; series mostly up to 92.2 µM;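 note: cells exposed to compound for 40 hours; nearly all actives have a fitted effect of over 55% in size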
Outline: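 Cytotoxicity is scored as a concentration-dependent fall in intracellular ATP in human SH-SY5Y cells treated 40 hr in complete culture medium. Potency is expressed as AC50 from a Hill equation fit.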

[7] = Cell Viability - Renal Proximal Tubule (AID 545); conditions: renal proximal tubule cells viability, primary cells of rat origin; series mostly up to 91.7 µM;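 note: cells exposed to compound for 40 hours; nearly all actives have a fitted effect of over 40% in size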
Outline: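 Rat kidney proximal tubule cells, freshly isolated; 1000 cells/well, 5 hr settle, compound 40 hr 37 °C. CellTiter-Glo 20 min RT, luminescence read. AC50 by standard Hill fit.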

[8] = Cell Viability - Mesenchymal (AID 546); conditions: mesenchymal cells viability, qHTS; series mostly up to 91.7 µM;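 note: cells exposed to compound for 40 hours before reading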; note: potency is the fitted concentration of half-maximal effect
Outline: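 Normal human renal glomerulus-derived kidney mesenchymal cells, 1000 per well in complete medium, were treated with compounds for 40 hr at 37 °C. Viability was read as intracellular ATP by CellTiter-Glo luminescence; AC50 values came from Hill-equation fits of qHTS concentration-response data.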

[9] = Cellular Toxicity (caspase-3) HepG2 (AID 654); conditions: HepG2 caspase-3 activation, luminescence, 0% = DMSO only, 100% = tamoxifen; series mostly up to 92.2 µM;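 note: cells exposed to compound for 16 hours before reading; 0% = DMSO alone and 100% = caspase signal from 100 µM tamoxifen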
Outline: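 qHTS, HepG2, 1500 cells/well, complete medium; cpd 16 h 37 °C; Caspase-Glo 3/7, 20 min RT; lum. Norm: DMSO vs 100 uM tamoxifen; AC50 Hill fit.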

[10] = Cellular Toxicity (caspase-3) Jurkat (AID 655); conditions: Jurkat caspase-3 activation, luminescence; series mostly up to 92.2 µM;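 note: cells exposed to compound for 16 h at 37 °C before reading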; note: potency is the fitted concentration of half-maximal effect
Outline: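 Luminescent caspase-3/7 readout (aminoluciferin substrate cleavage) in human T-cell leukemia Jurkat cells after 16 hr compound exposure. Concentration-response normalized to DMSO and 100 uM tamoxifen; AC50 by standard Hill equation.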

[11] = Cellular Toxicity (caspase-3) HUV-EC-C (AID 656); conditions: HUV-EC-C cells, caspase-3 activation (apoptosis), vehicle = 0, 100 µM tamoxifen = 100%; series mostly up to 92.2 µM
Outline: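 Luminescent caspase-3/7 activation (aminoluciferin substrate cleavage) in HUV-EC-C cells after 16 hr compound exposure, 37°C. Signal normalized to DMSO basal and 100 uM tamoxifen as 100%; AC50 from concentration-response fitted with the Hill equation.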

[12] = Cellular Toxicity (caspase-3) SHSY5Y (AID 657); conditions: SH-SY5Y caspase-3 activation, DMSO zero, 10 µM staurosporine = 100%; series mostly up to 91.7 µM;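 note: cells exposed to compound for 16 hours at 37 °C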
Outline: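 Luminescent caspase-3/7 readout (aminoluciferin release) in SH-SY5Y cells after 16 h compound exposure in complete medium. Activity scaled between DMSO basal and 10 uM staurosporine as 100%; concentration-response fitted to Hill equation for AC50.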

[13] = Cellular Toxicity (caspase-3) BJ (AID 658); conditions: BJ fibroblasts, luminescence, normalized: DMSO 0%, staurosporine 100%; series mostly up to 91.7 µM;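 note: cells exposed to compound for 16 hours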
Outline: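 Luminescent aminoluciferin-substrate cleavage reports caspase 3/7 activity in normal human BJ fibroblasts after 16 hr compound exposure at 37 °C. Normalized to DMSO (basal) and 10 uM staurosporine (100%); AC50 from Hill fit of concentration-response.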

[14] = Cellular Toxicity (caspase-3) MRC-5 (AID 659); conditions: MRC-5 cells, luminescence, normalized: DMSO 0%, 10 µM staurosporine 100%; series mostly up to 91.7 µM;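 note: cells exposed to compound for 16 h at 37 °C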
Outline: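 Luminescence from caspase-cleaved aminoluciferin substrate (Caspase-Glo 3/7, 1 hr RT) reports caspase 3/7 activity in MRC-5 lung fibroblasts after 16 hr compound exposure. Normalized to DMSO basal and 10 uM staurosporine as 100%; AC50 from Hill fits.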

[15] = Cellular Toxicity (caspase-3) Mesangial (AID 660); conditions: mesangial cells, normalized: DMSO 0%, 100 µM tamoxifen 100%; series mostly up to 91.7 µM;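 note: combined caspase 3 and 7 activity read by Caspase-Glo luminescence; cells exposed to compound for 16 h before the caspase read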
Outline: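 Concentration-response qHTS: compound-induced rise in caspase 3/7 luminescence in human mesangial cells after 16 h, normalized to DMSO and 100 uM tamoxifen controls.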

[16] = Cellular Toxicity (caspase-3) H-4-II-E (AID 663); conditions: H-4-II-E rat hepatoma, scaled: DMSO 0%, 100 µM tamoxifen 100%; series mostly up to 92.2 µM;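 note: cells exposed to compound for 16 hr before readout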
Outline: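 Luminescence from caspase-cleaved aminoluciferin substrate, read 20 min after reagent addition, reports caspase 3/7 activation in rat H-4-II-E cells after 16 hr compound exposure. Normalized to DMSO (basal) and 100 uM tamoxifen (100%); AC50 from Hill fits.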

[17] = Cellular Toxicity (caspase-3) Hek293 (AID 664); conditions: HEK293 caspase-3 activation, DMSO = 0%, 100 µM tamoxifen = 100%; at 92.2 µM (top of the series);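 note: cells exposed to compound for 16 h at 37 °C before readout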
Outline: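 Activation of caspase-3/7 is measured as increased luminescence from cleaved peptide-aminoluciferin substrate in HEK293 cells treated 16 hours at 37 °C. AC50 values come from Hill-equation fits of concentration-response data.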

[18] = Cellular Toxicity (caspase-3) N2a (AID 665); conditions: N2a cells, luminescence, normalized: DMSO 0%, 10 µM staurosporine 100%; series mostly up to 92.2 µM;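 note: compound exposure lasted 16 h at 37 °C before readout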
Outline: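 Plated mouse neuroblastoma N2a cells received titrated compounds for 16 h in complete medium. Caspase activity was then detected with a peptide-aminoluciferin luminescent reagent.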

[19] = Cell Viability - N2a (AID 540); conditions: N2a mouse neuroblastoma cell viability; activity change, negative = cytotoxicity: at 92.2 µM (top of the series);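 note: cells exposed to compound for 40 h at 37 °C; plate controls were DMSO alone for no effect and tamoxifen control for full effect; nearly all actives have a fitted effect of over 45% in size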
Outline: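 First, 1500 N2a cells per well incubate 5 hr at 37 °C; next, compounds are added and incubated 40 hr at 37 °C; finally CellTiter-Glo is added and luminescence read after 20 min, with AC50 derived by Hill modeling.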

[20] = Cell Viability - NIH 3T3 (AID 541); conditions: NIH 3T3 cell viability, qHTS; series mostly up to 92.2 µM;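 note: cells exposed to compound for 40 hours; plate controls were DMSO alone for no effect and tamoxifen positive control for full effect; nearly all actives have a fitted effect of over 25% in size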
Outline: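 AC50 values reflect concentration-dependent loss of intracellular ATP in NIH 3T3 cells after 40 hr treatment in complete culture medium, quantified by luciferase-based luminescence.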

COc1cc(OC)c(C(=O)CCCN2CCCC2)c(OC)c1
inactive: Potency [1] > 20.6 µM | Potency [2] | outcome [3]

N=C(N=C(N)N)N1CCOCC1
inactive: Potency [1] > 20.6 µM and > 46 µM | Potency [2] | outcome [3]

CCOC(=O)C1=C(O)C(=O)N(Cc2ccccc2)C1
inactive: Potency [1] > 46 µM

COC(=O)C1=C(C)NC(C)=C(C(=O)OC(C)C)C1c1cccc2nonc12 (configuration not stated)
inactive: Potency [1] > 46 µM | Potency [2]

Nc1cc(C(Cl)=C(Cl)Cl)c(S(N)(=O)=O)cc1S(N)(=O)=O
inactive: Potency [1] > 20.6 µM | Potency [2] | outcome [3]

O=C(NCCO[N+](=O)[O-])c1cccnc1
inactive: Potency [1] > 46 µM | Potency [2] | outcome [3]

O=C(CCc1ccc(O)cc1)c1c(O)cc(O)cc1O
inactive: Potency [1] > 46 µM | Potency [2] | outcome [3]

CN1C(C(=O)Nc2ccccn2)=C(O)c2sccc2S1(=O)=O
inactive: Potency [1] > 20.6 µM | Potency [2] | outcome [3]

COc1ccccc1N1CCN(CCN(C(=O)C2CCCCC2)c2ccccn2)CC1
inactive: Potency [1] > 46 µM | Potency [2] | outcome [3]

NCCCCNCCCN
inactive: Potency [1] > 46 µM | Potency [2] | outcome [3]

Oc1ccc(OCc2ccccc2)cc1
inactive: Potency [1] > 20.6 µM | Potency [2] | outcome [3]

CC(=O)N1CCN(c2ccc(OC[C@H]3CO[C@](Cn4ccnc4)(c4ccc(Cl)cc4Cl)O3)cc2)CC1
inactive: Potency [1] > 46 µM

O=c1c(O)c(-c2cc(O)c(O)c(O)c2)oc2cc(O)cc(O)c12
active: Potency [2] 12.6 µM
inactive: Potency [1] > 46 µM and > 20.6 µM | outcome [3]

Cc1c(OCC(F)(F)F)ccnc1CS(=O)c1nc2ccccc2[nH]1 (configuration not stated)
inactive: Potency [1] > 46 µM and > 20.6 µM | Potency [2] | outcome [3]

CC(C)c1ccc2c(c1)c(SC(C)(C)C)c(CC(C)(C)C(=O)O)n2Cc1ccc(Cl)cc1
inactive: Potency [1] > 46 µM | Potency [2] | outcome [3]

NNc1nncc2ccccc12
inactive: Potency [1] > 46 µM and > 20.6 µM | Potency [2] | outcome [3]

O=c1ccc2ccc(O)c(O)c2o1
inactive: Potency [1] > 46 µM | Potency [2] | outcome [3]

Cc1cccc(C#Cc2ccccc2)n1
inactive: Potency [1] > 46 µM | Potency [2] | outcome [3]

CCc1nc(N)nc(N)c1-c1ccc(Cl)cc1
active: Potency [5] 0.158 µM | Potency [8] 2 µM | Potency [10] 31.6 µM | caspase-3 activation [17] 101%
inactive: Potency [1] > 20.6 µM | Potency [2] | Potency [4] | Potency [6] | Potency [7] | outcome [9] | outcome [11] | outcome [12] | outcome [13] | outcome [14] | outcome [15] | outcome [16] | outcome [18]

CCCCN(CCCC)CCC(O)c1cc2c(Cl)cc(Cl)cc2c2cc(C(F)(F)F)ccc12 (configuration not stated)
inactive: Potency [1] > 20.6 µM | Potency [2] | outcome [3]

CCN(CC)CCOc1ccc(Cc2ccccc2)cc1
inactive: Potency [1] > 46 µM | Potency [2]

Cc1cc(C2CCCCC2)n(O)c(=O)c1
inactive: Potency [1] > 20.6 µM | Potency [2] | outcome [3]

Nc1ccc(S(N)(=O)=O)cc1
inactive: Potency [1] > 20.6 µM | Potency [2] | Potency [19] | Potency [20] | Potency [4] | Potency [5] | Potency [6] | Potency [7] | Potency [8] | outcome [3] | outcome [9] | Potency [10] | outcome [11] | outcome [12] | outcome [13] | outcome [14] | outcome [15] | outcome [16] | caspase-3 activation [17] -1.76% | outcome [18]

c1ccc2[nH]c(-c3cscn3)nc2c1
inactive: Potency [1] > 20.6 µM | Potency [2] | Potency [4] | Potency [5] | Potency [6] | Potency [7] | Potency [8] | outcome [3] | outcome [9] | Potency [10] | outcome [11] | outcome [12] | outcome [13] | outcome [14] | outcome [15] | outcome [16] | caspase-3 activation [17] -8.39% | outcome [18]

COc1c2occc2cc2ccc(=O)oc12
inactive: Potency [1] > 20.6 µM | Potency [2] | Potency [19] | Potency [20] | Potency [4] | Potency [5] | Potency [6] | Potency [7] | Potency [8] | outcome [9] | Potency [10] | outcome [11] | outcome [12] | outcome [13] | outcome [14] | outcome [15] | outcome [16] | caspase-3 activation [17] 2.24% | outcome [18]

CCN(CC)C(=S)SSC(=S)N(CC)CC
inactive: Potency [1] > 46 µM and > 20.6 µM | Potency [2] | outcome [3]

CCOc1cc(CC(=O)N[C@@H](CC(C)C)c2ccccc2N2CCCCC2)ccc1C(=O)O
inactive: Potency [1] > 20.6 µM | Potency [2] | outcome [3]

NC(=NCc1ccccc1)NC(=O)c1nc(Cl)c(N)nc1N
inactive: Potency [1] > 46 µM and > 20.6 µM | Potency [2] | outcome [3]

CCCc1cc(=O)[nH]c(=S)[nH]1
inactive: Potency [2] | Potency [19] | Potency [20] | Potency [4] | Potency [5] | Potency [7] | Potency [8] | outcome [3] | outcome [9] | Potency [10] | outcome [11] | outcome [12] | outcome [13] | outcome [14] | outcome [15] | outcome [16] | caspase-3 activation [17] 1.8% | outcome [18]

O=C1NC(=O)C(c2ccccc2[N+](=O)[O-])=C1Nc1ccc(O)c(Cl)c1
inactive: Potency [1] > 46 µM | outcome [3]

Oc1ccc(-c2nc(-c3ccc(F)cc3)c(-c3ccncc3)[nH]2)cc1
inactive: Potency [1] > 46 µM | outcome [3]

Cc1cc(=O)oc2cc(O)ccc12
inactive: Potency [2] | outcome [3]

O=C(O)c1cccnc1Nc1cccc(C(F)(F)F)c1
inactive: Potency [1] > 46 µM and > 20.6 µM | Potency [2] | outcome [3]
